According to PubChem BioAssay (NCATS):
Inconclusive results are not listed. Calls of active or inactive are those of the source. Calls come from the whole dose curve; as a rule, active = well fitted inhibition curve with a large enough effect; inconclusive = small, poorly fitted or top-dose-only effect; inactive = flat fitted curve, though single readings scatter.

What was measured:
Experiment in all cases: qHTS profiling for inhibitors of Plasmodium falciparum proliferation (AID 504749); note: nearly all actives have a fitted effect of over 60% in size
Settings in all cases: P. falciparum in erythrocytes, SYBR Green DNA, 72 h; series mostly up to 28.7 µM
CP194 = test system: CP194
Procedure, shortened: (§1)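 In a 72 h erythrocytic culture (37 C, humidified, 5% CO2) at 2.5% hematocrit and 0.3% starting parasitemia, compounds were tested; SYBR Green I in detergent lysis buffer stained parasite DNA overnight.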

CP217 = test system: CP217
Procedure, shortened: as §1

CP237 = test system: CP237
Procedure, shortened: as §1

CP247 = test system: CP247
Procedure, shortened: as §1

CP252 = test system: CP252
Procedure, shortened: as §1

CP256 = test system: CP256
Procedure, shortened: as §1

CP260 = test system: CP260
Procedure, shortened: as §1

CP262 = test system: CP262
Procedure, shortened: as §1

CP268 = test system: CP268
Procedure, shortened: as §1

CP269 = test system: CP269
Procedure, shortened: as §1

CP286 = test system: CP286
Procedure, shortened: as §1

CP192 = test system: CP192
Procedure, shortened: as §1

CP201 = test system: CP201
Procedure, shortened: as §1

CP203 = test system: CP203
Procedure, shortened: as §1

CP211 = test system: CP211
Procedure, shortened: as §1

CP215 = test system: CP215
Procedure, shortened: as §1

CP238 = test system: CP238
Procedure, shortened: as §1

CP250 = test system: CP250
Procedure, shortened: as §1

CP265 = test system: CP265
Procedure, shortened: as §1

CP266 = test system: CP266
Procedure, shortened: as §1
Potency is the fitted concentration of half-maximal effect.

| Structure (SMILES) | Potency (CP194) | Potency (CP217) | Potency (CP237) | Potency (CP247) | Potency (CP252) | Potency (CP256) | Potency (CP260) | Potency (CP262) | Potency (CP268) | Potency (CP269) | Potency (CP286) | Potency (CP192) | Potency (CP201) | Potency (CP203) | Potency (CP211) | Potency (CP215) | Potency (CP238) | Potency (CP250) | Potency (CP265) | Potency (CP266) |
| --- | --- | --- | --- | --- | --- | --- | --- | --- | --- | --- | --- | --- | --- | --- | --- | --- | --- | --- | --- | --- |
| CC(NCCC(c1ccccc1)c1ccccc1)c1ccccc1 (configuration not stated) | 15.1 µM (active) | 8.91 µM (active) | 10 µM (active) | 7.94 µM (active) | 10 µM (active) | 12.6 µM (active) | 10 µM (active) | inactive | 13.5 µM (active) | 16.9 µM (active) | 3.98 µM (active) |  |  |  |  |  |  |  |  |  |
| O=S(=O)(O)c1ccc2nc(-c3ccccc3)[nH]c2c1 | inactive | inactive | inactive | inactive | inactive | inactive | inactive | inactive | inactive | inactive | inactive | inactive | inactive | inactive | inactive | inactive | inactive | inactive | inactive | inactive |
| CN1CCC(Nc2ncc3ncnc(Nc4ccc(F)c(Cl)c4)c3n2)CC1 |  | 11.2 µM (active) |  |  | 7.94 µM (active) |  |  | inactive |  |  | 11.2 µM (active) |  |  |  |  |  |  |  |  |  |
| Nc1ncnc2nc[nH]c12 | inactive | inactive | inactive | inactive | inactive | inactive | inactive | inactive | inactive | inactive | inactive | inactive | inactive | inactive | inactive | inactive | inactive | inactive | inactive | inactive |
| CCCCCCCCCCCCCCCC[N+](C)(C)Cc1ccccc1 | 12 µM (active) | 3.16 µM (active) | 3.55 µM (active) | 2.24 µM (active) | 3.16 µM (active) | 3.98 µM (active) | 2 µM (active) | 4.78 µM (active) | 12 µM (active) | 7.57 µM (active) | 2.82 µM (active) | 9.53 µM (active) | 12 µM (active) |  | 10.7 µM (active) | 9.53 µM (active) | 0.891 µM (active) | 2.51 µM (active) | 3.98 µM (active) | 9.53 µM (active) |
| Nc1c2ccccc2nc2ccccc12 |  |  | 8.91 µM (active) | 10 µM (active) | 10 µM (active) | 11.2 µM (active) | 7.94 µM (active) | inactive | 13.5 µM (active) | 13.5 µM (active) | 5.01 µM (active) | 12 µM (active) |  |  |  |  | 10 µM (active) |  |  | 13.5 µM (active) |
| Nc1ccc2cc3ccc(N)cc3nc2c1 |  |  | 12.6 µM (active) |  |  |  | 8.91 µM (active) | inactive |  |  | 3.55 µM (active) |  |  |  |  |  |  |  |  |  |
| O=C(Nc1ccc(Cl)cc1)Nc1ccc(Cl)c(Cl)c1 | 6.01 µM (active) | 2.24 µM (active) | 2 µM (active) | 3.98 µM (active) | 3.55 µM (active) | 2.24 µM (active) | 2 µM (active) | 5.36 µM (active) | 4.26 µM (active) | 6.01 µM (active) | 2.24 µM (active) | 9.53 µM (active) | 7.57 µM (active) | 4.26 µM (active) | 6.01 µM (active) | 6.75 µM (active) | 3.55 µM (active) | 3.16 µM (active) | 3.55 µM (active) | 8.49 µM (active) |
| CCCCCCCCCCCCCCCC[n+]1ccccc1 | 6.75 µM (active) | 5.62 µM (active) | 7.94 µM (active) | 5.62 µM (active) | 6.31 µM (active) | 8.91 µM (active) | 3.98 µM (active) | 3.38 µM (active) | 9.53 µM (active) | 5.36 µM (active) | 2.51 µM (active) | 7.57 µM (active) | 7.57 µM (active) | 9.53 µM (active) | 6.75 µM (active) | 13.5 µM (active) | 7.08 µM (active) | 6.31 µM (active) | 8.91 µM (active) | 13.5 µM (active) |
| O=[N+]([O-])c1ccc(O)c2ncccc12 |  |  |  | 11.2 µM (active) | 8.91 µM (active) |  |  | 12 µM (active) |  |  |  |  |  |  |  |  |  |  |  |  |
| CCCCCCCCCCCCCC[N+](C)(C)C | 6.75 µM (active) | 8.91 µM (active) | 5.01 µM (active) | 3.98 µM (active) | 7.08 µM (active) | 7.94 µM (active) | 3.98 µM (active) | 4.78 µM (active) | 8.49 µM (active) | 5.36 µM (active) | 2.51 µM (active) | 6.01 µM (active) | 12 µM (active) | 6.75 µM (active) | 6.01 µM (active) | 8.49 µM (active) | 3.98 µM (active) | 5.62 µM (active) | 8.91 µM (active) | 10.7 µM (active) |
| CN1CCCN(C(c2ccccc2)c2ccc(Cl)cc2)CC1 (configuration not stated) |  | 14.1 µM (active) | 11.2 µM (active) | 11.2 µM (active) |  | 10 µM (active) | 10 µM (active) | inactive |  |  | 11.2 µM (active) |  |  |  |  |  |  | 12.6 µM (active) | 5.01 µM (active) |  |
